Results from PubChem BioAssay AID1159580 (chemical genetic matrix, 2015).
“And” between values parts separate entries of the source, which are not always exact repeats. Equal values may be shown once. Screen size: about 5,500 compounds; about 2,000 (36%) were called active. Not shown: some 18% with an inconclusive outcome. Cut-off read from the data, not from the text of the source: active = normalized growth mostly below about 0.91 (no sharp cut-off); inconclusive = no clear call, values can overlap the other calls; inactive = mostly above about 0.92. This is one part of the list.

Test: chemical genetic growth profiling, strain panel (AID 1159580);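 note: tested at 20 µM; growth read once vehicle control cultures reached saturation at 30 °C; 1 = growth at the plate median or of vehicle wells; lower values mean less growth of the strain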
Conditions: S. cerevisiae deletion strains, growth OD
[1] = locus YDR150W, strain NUM1, hits give low values
[2] = locus YMR307W, strain GAS1, hits give low values
[3] = locus YNL322C, strain KRE1, hits give low values

Measured: normalized growth

NC(N)=NCc1cccc(I)c1
inactive: locus YAL040C, strain CLN3, hits give low values 0.995 | locus YCL061C, strain MRC1 (second series), hits give low values 0.991 | [1] 1.01 | locus YDR363W, strain ESC2, hits give low values 1 | locus YER002W, strain NOP16, hits give low values 1 | [2] 0.997 | locus YNL128W, strain TEP1, hits give low values 1.02 | locus YNL175C, strain NOP13, hits give low values 1.01 | locus YNL197C, strain WHI3, hits give low values 0.987 | locus YNL224C, strain SQS1, hits give low values 1.01 | [3] 0.982 | locus YOR083W, strain WHI5 (second series), hits give low values 0.99 | locus YPL055C, strain LGE1, hits give low values 1.02

C=C(C)C1Cc2c(ccc3c(=O)c4c(oc23)COc2cc(OC)c(OC)cc2-4)O1 (centres undefined)
inactive: locus YAL021C, strain ccr4, hits give low values 1.01 | locus YAL026C, strain drs2, hits give low values 0.999 | locus YAL030W, strain snc1, hits give low values 0.987 | locus YBL061C, strain skt5, hits give low values 0.999 | locus YBR009C, strain hhf1, hits give low values 1 | locus YBR021W, strain FUR4, hits give low values 1.05 | locus YBR023C, strain chs3, hits give low values 0.998 | locus YBR171W, strain sec66, hits give low values 0.99 | locus YBR229C, strain ROT2, hits give low values 1 | locus YBR231C, strain swc5, hits give low values 1.01 | locus YBR279W, strain paf1, hits give low values 1 | locus YCL011C, strain gbp2, hits give low values 0.989 | locus YCL016C, strain dcc1, hits give low values 0.995 | locus YCL029C, strain bik1, hits give low values 1 | locus YCL061C, strain MRC1, hits give low values 0.996 | locus YCL069W, strain vba3, hits give low values 0.999 | locus YCR088W, strain abp1, hits give low values 0.996 | locus YDL005C, strain med2, hits give low values 0.997 | locus YDL035C, strain GPR1, hits give low values 1.04 | locus YDL040C, strain nat1, hits give low values 0.991 | locus YDL074C, strain BRE1, hits give low values 1.04 | locus YDL101C, strain DUN1, hits give low values 0.994 | locus YDL134C, strain PPH21, hits give low values 1.01 | locus YDL185W, strain tfp1, hits give low values 0.956 | locus YDL192W, strain arf1, hits give low values 1.03 | locus YDR001C, strain nth1, hits give low values 1 | locus YDR069C, strain doa4, hits give low values 1 | locus YDR101C, strain arx1, hits give low values 1.04 | locus YDR137W, strain rgp1, hits give low values 0.926 | [1] 0.989 | locus YDR159W, strain sac3, hits give low values 1.01 | locus YDR162C, strain NBP2, hits give low values 1.04 | locus YDR195W, strain ref2 0.998 | locus YDR297W, strain sur2, hits give low values 0.995 | locus YDR318W, strain mcm21, hits give low values 1.01 | locus YDR334W, strain swr1, hits give low values 0.982 | locus YDR335W, strain msn5, hits give low values 1 | locus YDR388W, hits give low values 0.997 | locus YDR392W, strain spt3, hits give low values 0.982 | locus YDR502C, strain sam2, hits give low values 1.01 | locus YEL003W, strain gim4, hits give low values 0.991 | locus YEL037C, strain rad23, hits give low values 0.997 | locus YEL061C, strain CIN8 (second series), hits give low values 1 | locus YEL061C, strain CIN8, hits give low values 1 | locus YER015W, strain faa2, hits give low values 1 | locus YER016W, strain bim1, hits give low values 0.994 | locus YER110C, hits give low values 1 | locus YER111C, strain swi4, hits give low values 1.01 | locus YER155C, strain BEM2 (second series), hits give low values 1.01 | locus YER155C, strain BEM2, hits give low values 0.99 | locus YER167W, strain BCK2, hits give low values 0.988 | locus YFR010W, strain ubp6, hits give low values 0.988 | locus YGL078C, strain dbp3, hits give low values 0.987 | locus YGL086W, strain mad1, hits give low values 0.995 | locus YGL167C, strain pmr1, hits give low values 1.01 | locus YGL173C, strain kem1, hits give low values 0.996 | locus YGL227W, strain vid30, hits give low values 1.01 | locus YGL240W, strain doc1, hits give low values 1.01 | locus YGL248W, strain PDE1, hits give low values 0.999 | locus YGL253W, strain hxk2, hits give low values 1 | locus YGR135W, strain pre9, hits give low values 0.983 | locus YGR229C, strain SMI1, hits give low values 0.988 | locus YGR252W, strain gcn5, hits give low values 1.06 | locus YHR013C, strain ard1, hits give low values 1.01 | locus YHR027C, strain rpn1, hits give low values 0.99 | locus YHR030C, strain SLT2, hits give low values 0.973 and 1.01 | locus YHR079C, strain IRE1 (second series), hits give low values 1 | locus YHR079C, strain IRE1, hits give low values 1.06 | locus YHR094C, strain hxt1, hits give low values 0.979 | locus YHR129C, strain ARP1, hits give low values 1.01 | locus YHR142W, strain chs7, hits give low values 1.01 | locus YHR200W, strain rpn10, hits give low values 1.01 | locus YIL066C, strain RNR3, hits give low values 1 | locus YIL073C, strain SPO22, hits give low values 0.927 | locus YIL125W, strain kgd1, hits give low values 0.998 | locus YIR030C, strain dcg1, hits give low values 0.999 | locus YJL092W, strain hpr5, hits give low values 0.993 | locus YJL095W, strain BCK1 (second series), hits give low values 0.998 | locus YJL095W, strain BCK1, hits give low values 1.03 and 1.01 | locus YJL115W, strain asf1, hits give low values 0.974 | locus YJL129C, strain trk1, hits give low values 0.993 | locus YJL134W, strain LCB3, hits give low values 0.998 | locus YJL154C, strain vps35, hits give low values 0.99 | locus YJL164C, strain tpk1, hits give low values 1 | locus YJL166W, strain qcr8, hits give low values 1.01 | locus YJL168C, strain set2, hits give low values 0.998 | locus YJL187C, strain SWE1 (second series), hits give low values 0.995 | locus YJL187C, strain SWE1, hits give low values 1.01 | locus YJR043C, strain POL32, hits give low values 1.04 | locus YJR066W, strain TOR1, hits give low values 0.986 | locus YKL009W, strain mrt4, hits give low values 1 | locus YKL068W, hits give low values 0.982 | locus YKL085W, strain MDH1 (second series), hits give low values 0.997 | locus YKL085W, strain MDH1, hits give low values 0.997 | locus YKL160W, strain elf1, hits give low values 1.01 | locus YKL190W, strain CNB1, hits give low values 0.992 | locus YKR001C, strain vps1, hits give low values 1.03 | locus YKR026C, strain gcn3, hits give low values 0.999 | locus YKR091W, strain srl3, hits give low values 0.999 | locus YLL001W, strain dnm1, hits give low values 0.995 | locus YLL026W, hits give low values 0.993 | locus YLL041C, strain sdh2, hits give low values 0.978 | locus YLR027C, strain aat2, hits give low values 0.986 | locus YLR039C, strain RIC1, hits give low values 0.99 | locus YLR058C, strain SHM2, hits give low values 1.02 | locus YLR102C, strain apc9, hits give low values 0.993 | locus YLR113W, strain HOG1, hits give low values 0.992 | locus YLR221C, strain rsa3, hits give low values 1 | locus YLR258W, strain gsy2, hits give low values 0.991 | locus YLR262C, strain YPT6 (second series), hits give low values 1 | locus YLR262C, strain YPT6, hits give low values 0.969 | locus YLR268W, strain sec22, hits give low values 1.04 | locus YLR320W, strain mms22, hits give low values 1.02 | locus YLR330W, strain CHS5, hits give low values 1 | locus YLR342W, strain FKS1 (second series), hits give low values 1.06 | locus YLR342W, strain FKS1, hits give low values 1 | locus YLR357W, strain rsc2, hits give low values 1.02 | locus YLR370C, strain arc18, hits give low values 1.01 | locus YLR371W, strain rom2, hits give low values 0.98 | locus YLR384C, strain iki3, hits give low values 1 | locus YLR418C, strain cdc73, hits give low values 1.05 | locus YML016C, strain PPZ1, hits give low values 0.999 | locus YML032C, strain rad52, hits give low values 1.01 | locus YML120C, strain ndi1, hits give low values 1.01 | locus YML124C, strain tub3, hits give low values 0.992 | locus YMR058W, strain fet3, hits give low values 1 | locus YMR078C, strain ctf18, hits give low values 0.998 | locus YMR125W, strain sto1, hits give low values 0.998 | locus YMR129W, hits give low values 0.996 | locus YMR205C, strain PFK2, hits give low values 1.02 | locus YMR223W, strain ubp8, hits give low values 1.01 | locus YMR231W, strain pep5, hits give low values 0.996 | [2] 1.18 | locus YNL067W, strain RPL9B, hits give low values 0.984 | locus YNL071W, strain lat1, hits give low values 0.981 | locus YNL153C, strain GIM3, hits give low values 0.991 | locus YNL183C, strain NPR1, hits give low values 0.988 | locus YNL209W, strain ssb2, hits give low values 0.999 | locus YNL233W, strain BNI4, hits give low values 1.03 | locus YNL248C, strain rpa49, hits give low values 0.991 | locus YNL250W, strain rad50, hits give low values 0.962 | locus YNL271C, strain bni1, hits give low values 0.99 | locus YNL298W, strain CLA4, hits give low values 1 | locus YNL307C, strain MCK1, hits give low values 0.993 | locus YNL322C, strain KRE1 (second series), hits give low values 1 | [3] 0.999 | locus YNR049C, strain mso1, hits give low values 1 | locus YNR052C, strain pop2, hits give low values 0.991 | locus YOL012C, strain htz1 1.59 | locus YOL147C, strain pex11, hits give low values 0.992 | locus YOR001W, strain rrp6, hits give low values 0.99 | locus YOR061W, strain CKA2, hits give low values 1 | locus YOR069W, strain VPS5, hits give low values 0.996 | locus YOR070C, strain gyp1, hits give low values 0.99 | locus YOR080W, strain dia2, hits give low values 1 | locus YOR083W, strain WHI5, hits give low values 1.01 | locus YOR106W, strain vam3, hits give low values 1.02 | locus YOR136W, strain idh2, hits give low values 1 | locus YOR144C, strain elg1, hits give low values 0.999 | locus YOR184W, strain ser1, hits give low values 1.07 | locus YOR231W, strain MKK1, hits give low values 1.03 | locus YOR265W, strain rbl2, hits give low values 0.993 | locus YOR270C, strain vph1, hits give low values 1 | locus YOR290C, strain snf2, hits give low values 0.998 | locus YOR316C, strain cot1, hits give low values 0.982 | locus YPL051W, strain arl3, hits give low values 1.01 | locus YPL078C, strain atp4, hits give low values 1.01 | locus YPL106C, strain sse1, hits give low values 0.992 | locus YPL240C, strain hsp82, hits give low values 0.976 | locus YPL241C, strain CIN2, hits give low values 0.991 | locus YPL256C, strain CLN2, hits give low values 1.03 | locus YPR119W, strain clb2, hits give low values 0.988 | locus YPR141C, strain kar3, hits give low values 0.974 | locus YPR163C, strain tif3, hits give low values 0.974 | locus YPR167C, strain met16, hits give low values 1.01 | strain wtn01, hits give low values 1.03
